Test results reported in article PMC7862700, “An all-to-all approach to the identification of sequence-specific readers for epigenetic DNA modifications on cytosine”.

Experiments:
Experiment in all cases: DAPPL (digital affinity profiling via proximity ligation, sequencing); 10 mM Tris-HCl pH 7.5, 50 mM NaCl, 1 mM DTT, 4% glycerol, room temperature, 30 min; GST-TFs on glutathione beads, 16-mer random dsDNA library, 0.1% formaldehyde crosslink after washing; high values mean tight binding
[1] = target: T1, FEV (Homo sapiens, UniProt Q99581 1-238); details: protein: recombinant; tags: N-terminal GST; dsDNA, one strand shown
T1 sequence: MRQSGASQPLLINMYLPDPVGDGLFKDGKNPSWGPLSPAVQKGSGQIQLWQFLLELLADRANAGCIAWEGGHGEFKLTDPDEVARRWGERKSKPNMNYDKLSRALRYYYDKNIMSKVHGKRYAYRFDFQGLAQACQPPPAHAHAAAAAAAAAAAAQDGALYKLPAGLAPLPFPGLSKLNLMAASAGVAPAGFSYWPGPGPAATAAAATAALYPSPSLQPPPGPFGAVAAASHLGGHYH
Summary of the method: (§1)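 GST fusions of human transcription factors were expressed in yeast and captured with glutathione beads. Once given DNA barcodes and pooled alongside a tag-only sample, they were incubated for 30 min at room temperature with 200 nmole of a random double-stranded 16-mer DNA library in Tris/NaCl/DTT/glycerol buffer, then washed, crosslinked (0.1% formaldehyde), proximity-ligated, PCR-amplified and sequenced on an Illumina NextSeq500. The binding signal of each hexamer is its read frequency for a factor divided by its frequency for the tag-only sample.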

[2] = target: ETV5 (Homo sapiens, UniProt P41161 1-510); details: protein: recombinant; tags: N-terminal GST; dsDNA, one strand shown
Summary of the method: as §1

[3] = target: HSF1 (Homo sapiens, UniProt Q00613 1-529); details: protein: recombinant; tags: N-terminal GST; chain copies: 3; dsDNA, one strand shown
Summary of the method: as §1

[4] = target: T2, SPIC (Homo sapiens, UniProt Q8N5J4 1-248); details: protein: recombinant; tags: N-terminal GST; dsDNA, one strand shown
T2 sequence: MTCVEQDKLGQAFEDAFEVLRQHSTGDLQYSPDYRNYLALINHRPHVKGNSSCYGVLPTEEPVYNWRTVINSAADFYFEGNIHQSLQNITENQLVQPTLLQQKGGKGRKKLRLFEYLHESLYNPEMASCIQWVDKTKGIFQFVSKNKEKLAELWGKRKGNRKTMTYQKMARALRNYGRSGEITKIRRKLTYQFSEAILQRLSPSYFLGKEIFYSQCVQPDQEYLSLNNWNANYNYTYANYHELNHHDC
Summary of the method: as §1

[5] = target: ELF4 (Homo sapiens, UniProt Q99607 1-663); details: protein: recombinant; tags: N-terminal GST; dsDNA, one strand shown
Summary of the method: as §1

[6] = target: T3, ELK4 (Homo sapiens, UniProt P28324-2 1-405); details: protein: recombinant; tags: N-terminal GST; dsDNA, one strand shown
T3 sequence: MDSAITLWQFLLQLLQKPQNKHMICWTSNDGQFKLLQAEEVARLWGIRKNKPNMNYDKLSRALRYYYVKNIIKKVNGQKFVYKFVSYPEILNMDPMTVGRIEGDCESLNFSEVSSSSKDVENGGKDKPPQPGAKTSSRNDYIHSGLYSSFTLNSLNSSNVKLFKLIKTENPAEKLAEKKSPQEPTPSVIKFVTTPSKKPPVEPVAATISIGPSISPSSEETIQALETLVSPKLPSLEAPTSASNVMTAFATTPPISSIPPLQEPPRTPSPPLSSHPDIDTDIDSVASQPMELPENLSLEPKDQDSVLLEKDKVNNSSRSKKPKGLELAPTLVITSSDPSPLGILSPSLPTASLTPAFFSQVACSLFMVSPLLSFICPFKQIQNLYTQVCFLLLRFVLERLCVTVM
Summary of the method: as §1

[7] = target: T4, ETV2 (Homo sapiens, UniProt O00321 1-342); details: protein: recombinant; tags: N-terminal GST; dsDNA, one strand shown
T4 sequence: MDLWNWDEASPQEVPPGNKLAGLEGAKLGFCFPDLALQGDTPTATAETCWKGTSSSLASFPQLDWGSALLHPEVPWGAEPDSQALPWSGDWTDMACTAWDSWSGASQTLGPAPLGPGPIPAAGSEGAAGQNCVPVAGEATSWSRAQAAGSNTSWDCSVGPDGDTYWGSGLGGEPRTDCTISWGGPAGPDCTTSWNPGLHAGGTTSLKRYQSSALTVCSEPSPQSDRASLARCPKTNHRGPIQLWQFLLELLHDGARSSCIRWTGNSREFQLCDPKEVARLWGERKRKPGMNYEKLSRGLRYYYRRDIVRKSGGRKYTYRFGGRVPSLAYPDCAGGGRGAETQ
Summary of the method: as §1

[8] = target: T5, ELF3 (Homo sapiens, UniProt P78545 1-371); details: protein: recombinant; tags: N-terminal GST; dsDNA, one strand shown
T5 sequence: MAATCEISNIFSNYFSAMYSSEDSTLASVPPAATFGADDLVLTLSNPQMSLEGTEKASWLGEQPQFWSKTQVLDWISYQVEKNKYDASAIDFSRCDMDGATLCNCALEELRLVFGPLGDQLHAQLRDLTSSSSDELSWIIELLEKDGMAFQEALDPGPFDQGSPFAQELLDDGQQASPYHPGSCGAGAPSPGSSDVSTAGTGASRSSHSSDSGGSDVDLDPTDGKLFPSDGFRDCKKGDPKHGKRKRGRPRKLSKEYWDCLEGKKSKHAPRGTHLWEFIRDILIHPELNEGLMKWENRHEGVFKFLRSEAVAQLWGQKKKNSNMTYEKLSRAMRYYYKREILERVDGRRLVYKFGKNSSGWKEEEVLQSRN
Summary of the method: as §1

[9] = target: CRX (Homo sapiens, UniProt O43186 1-299); details: protein: recombinant; tags: N-terminal GST; dsDNA, one strand shown
Summary of the method: as §1

[10] = target: ETV1 (Homo sapiens, UniProt P50549 1-477); details: protein: recombinant; tags: N-terminal GST; dsDNA, one strand shown
Summary of the method: as §1

[11] = target: T6, ERF (Homo sapiens, UniProt P50548 1-548); details: protein: recombinant; tags: N-terminal GST; dsDNA, one strand shown
T6 sequence: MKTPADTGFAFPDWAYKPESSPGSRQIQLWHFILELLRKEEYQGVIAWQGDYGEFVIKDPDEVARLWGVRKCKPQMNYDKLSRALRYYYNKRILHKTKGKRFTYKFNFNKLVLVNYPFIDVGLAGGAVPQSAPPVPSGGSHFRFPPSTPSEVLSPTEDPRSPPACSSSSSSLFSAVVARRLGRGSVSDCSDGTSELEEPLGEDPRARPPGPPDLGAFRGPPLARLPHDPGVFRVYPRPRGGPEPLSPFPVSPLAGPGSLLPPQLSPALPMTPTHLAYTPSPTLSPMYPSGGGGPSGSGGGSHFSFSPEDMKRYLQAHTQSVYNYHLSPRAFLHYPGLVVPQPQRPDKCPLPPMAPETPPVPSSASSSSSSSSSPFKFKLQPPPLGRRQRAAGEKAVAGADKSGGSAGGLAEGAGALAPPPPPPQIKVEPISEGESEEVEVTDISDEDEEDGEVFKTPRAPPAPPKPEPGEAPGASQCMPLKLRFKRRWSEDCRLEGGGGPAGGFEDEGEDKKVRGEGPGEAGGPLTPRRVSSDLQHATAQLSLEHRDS
Summary of the method: as §1

[12] = target: T7, ETV3L (Homo sapiens, UniProt Q6ZN32 1-361); details: protein: recombinant; tags: N-terminal GST; dsDNA, one strand shown
T7 sequence: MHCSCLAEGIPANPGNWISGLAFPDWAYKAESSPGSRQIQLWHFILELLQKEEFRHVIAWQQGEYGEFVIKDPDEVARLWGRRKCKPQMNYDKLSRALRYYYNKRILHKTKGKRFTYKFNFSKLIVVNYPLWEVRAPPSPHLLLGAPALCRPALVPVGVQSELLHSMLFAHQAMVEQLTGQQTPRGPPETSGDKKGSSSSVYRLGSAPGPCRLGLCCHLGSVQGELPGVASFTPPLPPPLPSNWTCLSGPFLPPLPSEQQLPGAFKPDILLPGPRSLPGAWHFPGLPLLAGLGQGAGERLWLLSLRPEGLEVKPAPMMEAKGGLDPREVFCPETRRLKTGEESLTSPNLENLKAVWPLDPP
Summary of the method: as §1

[13] = target: T8, ETS2 (Homo sapiens, UniProt P15036 1-469); details: protein: recombinant; tags: N-terminal GST; dsDNA, one strand shown
T8 sequence: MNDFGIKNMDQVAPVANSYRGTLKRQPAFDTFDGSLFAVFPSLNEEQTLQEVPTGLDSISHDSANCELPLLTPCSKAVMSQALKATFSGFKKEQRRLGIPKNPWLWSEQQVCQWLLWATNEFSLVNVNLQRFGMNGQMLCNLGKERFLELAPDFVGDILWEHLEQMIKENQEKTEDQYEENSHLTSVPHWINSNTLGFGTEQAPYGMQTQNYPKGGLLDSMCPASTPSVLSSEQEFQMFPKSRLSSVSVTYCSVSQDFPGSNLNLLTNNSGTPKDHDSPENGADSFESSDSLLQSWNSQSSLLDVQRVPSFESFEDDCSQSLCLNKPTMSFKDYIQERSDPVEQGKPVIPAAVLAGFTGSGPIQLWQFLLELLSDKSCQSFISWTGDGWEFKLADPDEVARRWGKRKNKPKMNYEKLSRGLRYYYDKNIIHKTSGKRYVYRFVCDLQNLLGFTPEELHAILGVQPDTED
Summary of the method: as §1

[14] = target: T9, SPDEF (Homo sapiens, UniProt O95238 1-335); details: protein: recombinant; tags: N-terminal GST; dsDNA, one strand shown
T9 sequence: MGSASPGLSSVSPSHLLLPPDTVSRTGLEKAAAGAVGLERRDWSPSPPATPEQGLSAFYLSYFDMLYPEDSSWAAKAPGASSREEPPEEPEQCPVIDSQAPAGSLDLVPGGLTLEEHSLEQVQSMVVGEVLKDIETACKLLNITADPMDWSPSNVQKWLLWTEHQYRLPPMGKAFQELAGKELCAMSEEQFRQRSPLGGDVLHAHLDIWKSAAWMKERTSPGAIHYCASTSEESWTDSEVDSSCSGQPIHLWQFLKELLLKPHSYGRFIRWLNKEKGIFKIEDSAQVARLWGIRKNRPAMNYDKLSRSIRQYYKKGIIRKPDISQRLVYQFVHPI
Summary of the method: as §1

[15] = target: T10, ETV7 (Homo sapiens, UniProt Q9Y603 1-341); details: protein: recombinant; tags: N-terminal GST; dsDNA, one strand shown
T10 sequence: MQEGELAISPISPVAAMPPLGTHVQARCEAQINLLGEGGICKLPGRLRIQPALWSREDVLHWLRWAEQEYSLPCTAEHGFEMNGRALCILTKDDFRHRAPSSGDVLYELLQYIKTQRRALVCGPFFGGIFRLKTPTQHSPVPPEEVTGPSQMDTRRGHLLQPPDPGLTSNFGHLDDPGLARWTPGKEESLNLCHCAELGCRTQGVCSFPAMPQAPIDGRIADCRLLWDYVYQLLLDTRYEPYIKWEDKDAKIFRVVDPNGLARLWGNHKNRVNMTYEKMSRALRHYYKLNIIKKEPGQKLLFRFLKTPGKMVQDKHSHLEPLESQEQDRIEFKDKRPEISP
Summary of the method: as §1

[16] = target: T11, ELF5 (Homo sapiens, UniProt Q9UKW6-2 1-255); details: protein: recombinant; tags: N-terminal GST; dsDNA, one strand shown
T11 sequence: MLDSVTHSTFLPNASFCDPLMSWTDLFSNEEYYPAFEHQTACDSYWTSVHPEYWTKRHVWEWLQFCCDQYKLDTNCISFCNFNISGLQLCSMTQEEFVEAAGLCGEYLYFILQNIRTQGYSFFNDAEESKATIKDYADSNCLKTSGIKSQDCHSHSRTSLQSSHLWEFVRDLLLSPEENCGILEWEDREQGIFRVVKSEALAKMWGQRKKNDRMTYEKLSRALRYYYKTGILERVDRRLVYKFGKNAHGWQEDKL
Summary of the method: as §1

[17] = target: T12, ETV3 (Homo sapiens, UniProt P41162-2 1-143); details: protein: recombinant; tags: N-terminal GST; dsDNA, one strand shown
T12 sequence: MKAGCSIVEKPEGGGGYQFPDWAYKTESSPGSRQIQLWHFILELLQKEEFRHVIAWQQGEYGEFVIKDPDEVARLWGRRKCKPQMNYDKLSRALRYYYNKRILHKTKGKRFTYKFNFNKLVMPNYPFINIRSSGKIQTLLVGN
Summary of the method: as §1

[18] = target: ETV6 (Homo sapiens, UniProt P41212 1-452); details: protein: recombinant; tags: N-terminal GST; dsDNA, one strand shown
Summary of the method: as §1

Chain of ETV1 (P50549 whole entry): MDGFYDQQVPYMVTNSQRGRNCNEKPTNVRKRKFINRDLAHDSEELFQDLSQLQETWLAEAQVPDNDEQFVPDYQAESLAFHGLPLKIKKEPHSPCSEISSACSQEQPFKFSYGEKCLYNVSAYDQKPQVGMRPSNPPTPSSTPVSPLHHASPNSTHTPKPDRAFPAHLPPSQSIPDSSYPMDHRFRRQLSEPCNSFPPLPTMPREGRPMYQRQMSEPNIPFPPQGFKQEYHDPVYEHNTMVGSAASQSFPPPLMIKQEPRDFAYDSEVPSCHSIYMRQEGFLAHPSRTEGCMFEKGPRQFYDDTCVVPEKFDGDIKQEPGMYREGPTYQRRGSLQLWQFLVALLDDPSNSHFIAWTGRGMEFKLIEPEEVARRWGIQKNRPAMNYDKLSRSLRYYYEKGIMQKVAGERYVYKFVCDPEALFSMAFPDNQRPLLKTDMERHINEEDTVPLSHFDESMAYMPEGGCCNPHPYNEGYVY
Chain of ETV6 (P41212 whole entry): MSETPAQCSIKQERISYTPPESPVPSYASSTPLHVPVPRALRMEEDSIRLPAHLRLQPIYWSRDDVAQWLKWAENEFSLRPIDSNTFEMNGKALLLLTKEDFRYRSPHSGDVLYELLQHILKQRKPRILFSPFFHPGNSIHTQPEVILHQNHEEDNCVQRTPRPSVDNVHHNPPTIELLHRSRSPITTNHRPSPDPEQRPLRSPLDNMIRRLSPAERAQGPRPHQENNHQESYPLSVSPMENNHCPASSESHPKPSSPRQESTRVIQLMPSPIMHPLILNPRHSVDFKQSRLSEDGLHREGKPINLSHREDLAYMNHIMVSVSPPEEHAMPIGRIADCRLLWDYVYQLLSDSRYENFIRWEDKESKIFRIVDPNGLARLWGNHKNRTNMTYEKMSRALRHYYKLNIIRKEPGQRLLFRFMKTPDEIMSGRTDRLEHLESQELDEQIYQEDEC
Chain of HSF1 (Q00613 whole entry): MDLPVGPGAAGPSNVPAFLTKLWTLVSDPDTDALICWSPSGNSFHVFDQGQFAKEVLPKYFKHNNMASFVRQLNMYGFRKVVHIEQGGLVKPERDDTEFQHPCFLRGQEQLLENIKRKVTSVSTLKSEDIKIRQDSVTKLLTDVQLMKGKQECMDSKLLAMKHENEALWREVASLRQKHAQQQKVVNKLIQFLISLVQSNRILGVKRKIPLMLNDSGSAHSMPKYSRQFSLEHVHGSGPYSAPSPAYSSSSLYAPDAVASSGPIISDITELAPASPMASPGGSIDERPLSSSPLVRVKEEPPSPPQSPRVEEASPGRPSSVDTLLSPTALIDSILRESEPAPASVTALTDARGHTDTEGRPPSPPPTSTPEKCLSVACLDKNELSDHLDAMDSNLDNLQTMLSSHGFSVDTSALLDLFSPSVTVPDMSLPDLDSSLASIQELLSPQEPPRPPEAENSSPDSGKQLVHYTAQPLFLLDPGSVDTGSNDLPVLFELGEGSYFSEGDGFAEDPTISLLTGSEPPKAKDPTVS
Chain of ETV5 (P41161 whole entry): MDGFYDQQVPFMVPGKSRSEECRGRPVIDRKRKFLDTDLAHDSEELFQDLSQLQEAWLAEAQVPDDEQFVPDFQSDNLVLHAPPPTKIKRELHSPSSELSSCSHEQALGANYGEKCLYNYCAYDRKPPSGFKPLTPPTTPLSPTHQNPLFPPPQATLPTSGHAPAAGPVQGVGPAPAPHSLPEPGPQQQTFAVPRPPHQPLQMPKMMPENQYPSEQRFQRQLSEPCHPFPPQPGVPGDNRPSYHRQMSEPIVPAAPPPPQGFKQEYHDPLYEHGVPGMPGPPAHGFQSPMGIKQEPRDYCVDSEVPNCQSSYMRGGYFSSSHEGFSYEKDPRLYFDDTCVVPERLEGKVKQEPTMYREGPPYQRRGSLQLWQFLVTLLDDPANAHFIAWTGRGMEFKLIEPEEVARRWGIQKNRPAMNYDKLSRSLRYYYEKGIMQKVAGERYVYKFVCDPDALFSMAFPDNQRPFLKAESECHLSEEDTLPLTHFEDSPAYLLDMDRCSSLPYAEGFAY
Chain of ELF4 (Q99607 whole entry): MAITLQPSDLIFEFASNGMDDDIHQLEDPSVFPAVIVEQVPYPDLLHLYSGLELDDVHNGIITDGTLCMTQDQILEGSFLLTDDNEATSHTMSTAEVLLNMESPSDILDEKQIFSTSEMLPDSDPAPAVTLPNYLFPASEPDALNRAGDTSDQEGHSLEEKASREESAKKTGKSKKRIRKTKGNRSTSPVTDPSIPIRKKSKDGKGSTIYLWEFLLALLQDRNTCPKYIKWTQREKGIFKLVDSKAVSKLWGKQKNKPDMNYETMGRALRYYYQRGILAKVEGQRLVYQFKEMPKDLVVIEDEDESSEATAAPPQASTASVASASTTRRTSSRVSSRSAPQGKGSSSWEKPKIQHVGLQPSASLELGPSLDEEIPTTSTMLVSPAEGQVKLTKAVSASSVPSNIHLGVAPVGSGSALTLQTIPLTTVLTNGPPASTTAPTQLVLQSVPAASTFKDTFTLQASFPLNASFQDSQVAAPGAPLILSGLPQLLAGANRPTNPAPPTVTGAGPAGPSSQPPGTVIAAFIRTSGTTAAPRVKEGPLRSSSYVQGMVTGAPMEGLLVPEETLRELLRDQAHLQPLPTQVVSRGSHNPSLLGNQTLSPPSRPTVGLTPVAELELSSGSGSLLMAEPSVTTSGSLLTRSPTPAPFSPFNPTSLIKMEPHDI
Chain of CRX (O43186 whole entry): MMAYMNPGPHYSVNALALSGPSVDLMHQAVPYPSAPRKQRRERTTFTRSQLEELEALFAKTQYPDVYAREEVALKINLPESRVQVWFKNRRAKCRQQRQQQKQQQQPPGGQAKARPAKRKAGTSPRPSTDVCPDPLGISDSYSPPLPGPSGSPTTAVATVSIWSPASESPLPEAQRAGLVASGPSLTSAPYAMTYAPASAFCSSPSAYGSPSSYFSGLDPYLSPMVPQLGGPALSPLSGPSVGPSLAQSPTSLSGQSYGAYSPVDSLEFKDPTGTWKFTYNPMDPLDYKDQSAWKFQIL

Sequence	binding signal [1]	binding signal [2]	binding signal [3]	binding signal [4]	binding signal [5]	binding signal [6]	binding signal [7]	binding signal [8]	binding signal [9]	binding signal [10]	binding signal [11]	binding signal [12]	binding signal [13]	binding signal [14]	binding signal [15]	binding signal [16]	binding signal [17]	binding signal [18]
TGGCTC	1.39 fold enrichment (6-mer frequency, TF over GST control)	1.3 fold enrichment (6-mer frequency, TF over GST control)	1.36 fold enrichment (6-mer frequency, TF over GST control)	1.46 fold enrichment (6-mer frequency, TF over GST control)	1.35 fold enrichment (6-mer frequency, TF over GST control)	1.5 fold enrichment (6-mer frequency, TF over GST control)	1.61 fold enrichment (6-mer frequency, TF over GST control)	1.44 fold enrichment (6-mer frequency, TF over GST control)	1.3 fold enrichment (6-mer frequency, TF over GST control)	1.42 fold enrichment (6-mer frequency, TF over GST control)	1.31 fold enrichment (6-mer frequency, TF over GST control)	1.5 fold enrichment (6-mer frequency, TF over GST control)	1.23 fold enrichment (6-mer frequency, TF over GST control)	1.32 fold enrichment (6-mer frequency, TF over GST control)	1.22 fold enrichment (6-mer frequency, TF over GST control)	1.21 fold enrichment (6-mer frequency, TF over GST control)	1.44 fold enrichment (6-mer frequency, TF over GST control)	1.36 fold enrichment (6-mer frequency, TF over GST control)
ACTATG	1.21 fold enrichment (6-mer frequency, TF over GST control)	1.19 fold enrichment (6-mer frequency, TF over GST control)	1.09 fold enrichment (6-mer frequency, TF over GST control)	1.37 fold enrichment (6-mer frequency, TF over GST control)	1.26 fold enrichment (6-mer frequency, TF over GST control)	1.08 fold enrichment (6-mer frequency, TF over GST control)	1.24 fold enrichment (6-mer frequency, TF over GST control)	1.09 fold enrichment (6-mer frequency, TF over GST control)	1.02 fold enrichment (6-mer frequency, TF over GST control)	1.24 fold enrichment (6-mer frequency, TF over GST control)	1.15 fold enrichment (6-mer frequency, TF over GST control)	1.2 fold enrichment (6-mer frequency, TF over GST control)	1.3 fold enrichment (6-mer frequency, TF over GST control)	1.28 fold enrichment (6-mer frequency, TF over GST control)	1.18 fold enrichment (6-mer frequency, TF over GST control)	1.16 fold enrichment (6-mer frequency, TF over GST control)	1.25 fold enrichment (6-mer frequency, TF over GST control)	1.19 fold enrichment (6-mer frequency, TF over GST control)
